# High-throughput results from PubChem.
# Most compounds without a hit are left out; they make up all but 6.8% or so of the library.
# C diff growth: inhibitors of Clostridium difficile growth; Clostridium difficile clinical isolate growth, OD600, 24 h; stronger effect = lower value; growth activity, negative = inhibition, % at 16 µg/mL (by protocol); 86,000 tested, 0.25% active; AID 1259249;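 active = mean growth activity at or below -80% and every replicate also at or below -80%; inconclusive = mean at or below -80% but some replicate above -80%; inactive = mean growth activity above -80%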;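 also: 0% = DMSO wells and -100% = levofloxacin 16 µg/mL wells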
# Pf Dd2 growth: blocks growth of Plasmodium falciparum Dd2 parasites | P. falciparum Dd2 growth, SYBR Green, 72 h; stronger effect = lower value | activity change, % at 10 µM | 94,000 tested, 2.3% active | AID 1159554; in the data active = activity change below about -80%; inconclusive = no clear call, values can overlap the other calls
# T cruzi growth-1: inhibitors of T. cruzi proliferation. 77,000 tested, 5.9% active. AID 624255. inhibition, % at 8.34 µM. T. cruzi beta-gal in NIH3T3, GalScreen luminescence, 90 h;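 active = mean inhibition above about 93%, with at least 55% of replicates each passing it, limit read from the data, passing the limit was not always enough; inconclusive = only one of those two conditions holds; inactive = neither condition holds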
# T cruzi growth-2: inhibitors of T. cruzi proliferation. inhibition, % at 8.35 µM. AID 651739. 5,600 tested, 72% active. shares compounds with T cruzi growth-1. T. cruzi beta-gal in NIH3T3, GalScreen luminescence, 90 h;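 active = mean replicate inhibition above about 95% and at least 55% of replicates individually reaching it, limit read from the data; inconclusive = only one of the two criteria is met; inactive = neither criterion is met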
# T cruzi growth-3: blocks T. cruzi growth in NIH3T3 host cells; T. cruzi beta-gal in NIH3T3, GalScreen luminescence, 90 h; 5,600 tested, 21% active; shares compounds with T cruzi growth-1; inhibition, % at 2.09 µM;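 active = mean inhibition above about 95%, with at least 55% of replicates also reaching it, limit read from the data; inconclusive = meets just one of the two conditions; inactive = meets neither condition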;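 also: plate controls were neutral control median for no effect and positive control median for full effect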
# 3T3 cytotox: cytotoxicity in mouse NIH/3T3 fibroblasts; shares compounds with T cruzi growth-1; AID 651742; 5,600 tested, 14% active; cytotoxicity (signal decrease), % at 8.35 µM; NIH/3T3 viability, CellTiter-Glo ATP luminescence, 90 h;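 active = mean signal decrease across replicates above about 35% based on untreated-well scatter, with enough replicates individually passing, limit read from the data; inconclusive = no rule stated though some were filed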;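 also: 0% = median of neutral control wells and 100% = median of positive control wells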
# NIH3T3 tox 2: cytotoxicity in mouse NIH/3T3 fibroblasts; shares compounds with T cruzi growth-1; NIH/3T3 viability, CellTiter-Glo ATP luminescence, 90 h; inhibition, % at 24.9 µM; 5,600 tested, 56% active;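 active = mean loss of cell viability signal at or above a set limit, and enough replicates individually reaching it; inconclusive = meets only the mean limit or only the replicate share; inactive = meets neither condition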;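 also: 0% = median of neutral control wells and 100% = median of positive control wells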
# Numbers without * were called inactive; u = inconclusive; x = no result shown.
SMILES,C diff growth,Pf Dd2 growth,T cruzi growth-1,T cruzi growth-2,T cruzi growth-3,3T3 cytotox,NIH3T3 tox 2
CC(=O)N1CCCCN2[C@H](CO)[C@H](c3ccc(C#Cc4ccccc4F)cc3)[C@H]2C1,-10,-25,31,x,x,x,x
O=C(Cc1ccncc1)NCC[C@@H]1CC[C@H](NC(=O)C2CCCC2)[C@H](CO)O1,-1,0,x,x,x,x,x
O=C(CN1CCOCC1)N1CCCCN2[C@H](CO)[C@@H](c3ccc(C#Cc4ccccc4)cc3)[C@H]2C1,0,-52,65,x,x,x,x
CCc1cnc(N2[C@H](C#N)[C@H](c3ccc(C#CCC4CCCC4)cc3)[C@@H]2CO)s1,-3,-58,98*,91,114*,-9,u
O=C([C@H]1[C@H](CO)[C@H]2Cn3c(cccc3=O)[C@@H]1N2C(=O)c1ccccn1)N1CCCCC1,1,x,0,x,x,x,x
Cc1ccc(S(=O)(=O)Nc2ccc3c(c2)C(=O)N([C@@H](C)CO)C[C@@H](C)[C@@H](CN(C)Cc2ccc4c(c2)OCO4)OCCCC[C@H](C)O3)cc1,-9,-63,u,86,u,61*,104*
C[C@@H]1CN([C@H](C)CO)C(=O)c2cc(C#CC3CC3)cnc2O[C@@H]1CN(C)C(=O)c1ccccc1,3,12,-29,x,x,x,x
C[C@@H]1CN([C@H](C)CO)S(=O)(=O)c2ccc(-c3ccc(F)cc3)cc2O[C@H]1CN(C)Cc1cccc(F)c1,53,-13,61,x,x,x,x
CC(C)NC(=O)N1[C@H](C#N)[C@@H](c2ccc(C#CC3CCCCC3)cc2)[C@@H]1CO,-7,-73,96*,96*,113*,-2,105*
C[C@H]1CN([C@@H](C)CO)C(=O)c2cccc(N(C)C)c2O[C@@H]1CN(C)Cc1ccc(C(=O)Nc2ccccc2N)cc1,-3,u,87,x,x,x,x
CCCC#Cc1ccc2c(c1)O[C@@H](CN(C)C(=O)C1CCCCC1)[C@H](C)CN([C@H](C)CO)S2(=O)=O,32,-63,68,x,x,x,x
COc1ccccc1CNC(=O)C[C@@H]1CC[C@@H]2[C@H](COC[C@H](O)CN2Cc2ccc3c(c2)OCO3)O1,5,-52,150*,55,-22,-5,5
Cn1cnc(S(=O)(=O)N2CC[C@H]3[C@H](CO)Nc4ccc(-c5cccc(F)c5)cc4[C@H]32)c1,-13,4,110*,99*,30,-1,3
OC[C@@H]1[C@H](c2ccc(C3=CCCC3)cc2)[C@H]2CN(CCC(F)(F)F)CCCCN12,2,-77,103*,100*,58,15,103*
COC(=O)[C@@]1(CCC(=O)OC(C)(C)C)N=C(c2ccc(OCCCO)cc2)O[C@H]1c1ccccc1CN=[N+]=[N-],1,x,x,x,x,x,x
CC(C)C#Cc1ccc2c(c1)O[C@H](CN(C)Cc1ccncc1)[C@H](C)CN([C@H](C)CO)S2(=O)=O,-9,-27,101*,99*,72,u,50*
CC(=O)N1[C@H](CO)[C@@H](c2ccccc2)C12CN(Cc1nccs1)C2,-3,5,x,x,x,x,x
C[C@@H]1CN([C@@H](C)CO)S(=O)(=O)c2ccc(C#CC3CC3)cc2O[C@H]1CN(C)C(=O)c1cccc(F)c1,25,15,x,x,x,x,x
CO[C@H]1CN(C)C(=O)c2ccc(NC(=O)C3CCOCC3)cc2OC[C@@H](C)NC[C@H]1C,x,31,-154,x,x,x,x
O=C(Nc1cc(F)ccc1F)N1CCCCN2[C@@H](CO)[C@H](c3ccc(-c4cccnc4)cc3)[C@@H]2C1,0,-12,u,97*,34,0,14
COc1cccc(S(=O)(=O)Nc2ccc3c(c2)[C@H]2C[C@H](CC(=O)NCc4ccc(Cl)cc4)O[C@@H](CO)[C@H]2O3)c1,x,-3,146*,108*,36,-2,8
CCCC#Cc1cnc2c(c1)C(=O)N([C@@H](C)CO)C[C@@H](C)[C@H](CN(C)S(=O)(=O)c1cccc(OC)c1)O2,0,-48,89,x,x,x,x
CCCNC(=O)Nc1ccc2c(c1)OC[C@@H](C)N(C(=O)CC)C[C@@H](C)[C@H](OC)CN(C)C2=O,-2,66,x,x,x,x,x
C[C@H](CO)N1C[C@H](C)[C@H](CN(C)Cc2ccc(C(=O)Nc3ccccc3N)cc2)Oc2ccc(NS(=O)(=O)c3cccs3)cc2C1=O,x,-85*,115*,104*,90,14,49*
COCC(=O)N1[C@@H](C#N)[C@@H](c2ccccc2)[C@@H]1CO,-3,32,28,x,x,x,x
SMILES,C diff growth,Pf Dd2 growth,T cruzi growth-1,T cruzi growth-2,T cruzi growth-3,3T3 cytotox,NIH3T3 tox 2
O=C(C1CCCC1)N1CCCCN2[C@H](CO)[C@@H](c3ccc(-c4ccncc4)cc3)[C@H]2C1,-7,45,u,55,36,11,19
CN(C)C(=O)c1ccc(-c2ccc(C3[C@@H]4CN(Cc5cccnc5)C[C@H]3N4)cc2)cc1 (stereo not given in full),-7,-16,x,x,x,x,x
Cc1noc(C)c1S(=O)(=O)N(C)C[C@@H]1OCCCC[C@@H](C)Oc2ccc(NC(=O)Nc3ccc(F)cc3)cc2C(=O)N([C@H](C)CO)C[C@H]1C,-5,-47,75,x,x,x,x
COCC(=O)Nc1ccc2c(c1)C(=O)N(C)[C@H]1CC[C@H](CC(=O)NCc3cccc(F)c3)O[C@@H]1CO2,1,53,x,x,x,x,x
C[C@@H]1CN([C@H](C)CO)C(=O)c2cccc(NC(=O)Nc3ccc(F)cc3)c2O[C@H]1CN(C)Cc1ccc(-c2ccccc2)cc1,-2,-8,-30,x,x,x,x
CN1CCN(C(=O)C[C@H]2CC[C@H](NC(=O)Cc3ccccn3)[C@H](CO)O2)CC1,x,-15,-109,x,x,x,x
C[C@H](CO)N1C[C@H](C)[C@@H](CN(C)C)Oc2cc(C#CCC3CCCC3)ccc2S1(=O)=O,37,-31,u,107*,86,31,103*
COc1ccc(S(=O)(=O)Nc2ccc3c(c2)C(=O)N([C@H](C)CO)C[C@H](C)[C@H](CN(C)Cc2ccc4c(c2)OCO4)OCCCC[C@H](C)O3)cc1,0,-73,u,103*,u,6,105*
Cc1ccc(S(=O)(=O)Nc2cccc3c2O[C@H](CN(C)Cc2ccc(C(=O)Nc4ccccc4N)cc2)[C@@H](C)CN([C@@H](C)CO)C3=O)cc1,3,-74,x,x,x,x,x
C[C@H](CO)N1C[C@H](C)[C@@H](CN(C)Cc2ccccc2)OCCCC[C@H](C)Oc2ccc(NC(=O)Nc3cccc4ccccc34)cc2C1=O,16,-6,x,x,x,x,x
COc1ccc(CN(C)C[C@H]2OCCCC[C@H](C)Oc3ccc(NC(=O)Nc4ccc(OC)cc4)cc3C(=O)N([C@H](C)CO)C[C@H]2C)cc1,x,-61,106*,103*,57,21,25*
COc1cccc(NC(=O)N(C)C[C@H]2Oc3cc(C#Cc4ccc(F)cc4)ccc3S(=O)(=O)N([C@@H](C)CO)C[C@H]2C)c1,6,-49,116*,89,102*,4,26
